According to PubChem BioAssay:
“And” between values parts separate entries of the source, which are not always exact repeats. Equal entries are not always repeated. Results filed as inconclusive are left out. Where a structure was tested more than once in an assay, its records may differ in their call. The source made the active and inactive calls.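 The calls were made as follows, unless noted: active = normalized viability below 100% at a tested concentration; inactive = the rest.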

Columns and labels:
[1] = growth inhibition of DIPG cells – cell-based, MIPE4.0 library, CellTiter-Glo luminescence, qHTS (AID 1347066; cut-off not given, nearly all actives have AC50 up to about 30 µM;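 also: cells exposed to compound for 48 hours before readout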); settings: SU-DIPG-VI viability, CellTiter-Glo ATP luminescence
[2] = viability loss with induced miR-34 in A549 – imaging, A549 dox-inducible miR-34, nuclei and caspase counts, primary screen (AID 1347080;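 active = compounds whose cell count with miR-34 switched on is under 0.7 times the count with it off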); settings: A549 miR-34 inducible, Hoechst nuclei count, 48 h
[3] = blockers of cellular phospholipid synthesis – cell-based, LOPAC library, screen 4, primary screen (AID 1347384; call rule not given here); settings: animal cells, phospholipid biosynthesis inhibition screen; at 10 µM
[4] = MELAS cybrid and Rieske KO viability enhancers – cell-based, MELAS cybrids, Rieske KO mouse fibroblasts, CellTiter-Glo, primary screen (AID 1508586;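 active = mean z-score across replicates of 1.96 or higher in either the MELAS or the Rieske mutant cell line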;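 also: z relative to plate mean and SD of compound and empty wells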); settings: low glucose
[5] = biological target: NAD(+) hydrolase SARM1 (Homo sapiens) (UniProt Q6SZW1); assay: blocking NAD cleavage by SARM1 SAM-TIR – cell lysate, NAD-Glo luminescence (AID 1508614;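 active = compound whose remaining NAD level is above about 45 nM, limit read from the data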;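 also: higher remaining NAD means stronger inhibition of SARM1 NADase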); settings: SAM-TIR HEK293T lysate NADase, at 1 µM, stronger effect = higher value
[6] = galactose survival enhancers in mitochondrial complex I cybrids – cell-based, galactose medium, ATP luminescence, primary screen (AID 1645843;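 active = z-score of at least 1.8 in each of two replicates, scored against plate mean and spread of sample wells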;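 also: positive z means more ATP and so rescue of galactose-driven cybrid death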); settings: complex I mutant cybrid cells, 72 h, stronger effect = higher value
[7] = biological target: Mitogen-activated protein kinase 7 (Homo sapiens) (UniProt Q13164); assay: Gal4-ERK5 driven luciferase induction – cell-based, HTS, primary screen (AID 1508626;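 active = luciferase signal above three times the same-plate solvent-only control wells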;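 also: luciferase driven by Gal4-ERK5 fusion binding five Gal4 sites before minimal TATA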); settings: HeLa Gal4-ERK5 transactivation, 18 h, at 5 µM, stronger effect = higher value
[8] = growth inhibition of DIPG cells – cell-based, MIPE5.0 library, qHTS (AID 1347068; cut-off not given, nearly all actives have IC50 up to about 30 µM); settings: SU-DIPG-XXV viability
[9] = JHH-DIPG-1 glioma cell viability, MIPE5.0 library, CellTiter-Glo luminescence, qHTS (AID 1347067; cut-off not given, nearly all actives have AC50 up to about 26 µM;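 also: cells exposed to compound for 48 hours before readout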); settings: JHH-DIPG-1 glioma viability, CellTiter-Glo ATP luminescence
[10] = compounds altering HSF1 focus formation in cells – imaging, Selleck Cancer Library (AID 1347162; in the data active = plate-normalised HSF1 focus index below about 0.46); settings: human cells, HSF1 nuclear foci imaging, at 10 µM; SSMD: measured here: HSF1 foci SSMD mean; cell count: measured here: cell number; plate-normalised HSF1 focus index: stronger effect = lower value
[11] = drug combination growth inhibition, ovarian cancer – cell-based, oncology-focused library, rucaparib conditional, profiling panel (AID 1508598); settings: patient-derived ovarian cancer cells, CellTiter-Glo viability, 144 h, stronger effect = lower value
[12] = chitosan synthesis blockers in C. neoformans – flow cytometry, Cibacron Brilliant Red staining (AID 1347148; call rule not given here;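 also: compound exposure lasted three days at 37 degrees C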); settings: Cryptococcus neoformans chitosan, stronger effect = lower value; at 10 µM unless noted
[13] = stronger effect = lower value, cell number ratio, induced over uninduced
[14] = measured here: relative caspase fold change +Dox/-Dox
[15] = measured here: total cells with miR-34 induction, stronger effect = lower value
[16] = measured here: total cells without miR-34 induction
[17] = MELAS cybrid survival, CellTiter-Glo 48 h, stronger effect = higher value
[18] = Rieske KO mouse fibroblast survival, CellTiter-Glo 72 h

NAD(+) hydrolase SARM1 (Homo sapiens), sequence (Q6SZW1 whole entry, looked up): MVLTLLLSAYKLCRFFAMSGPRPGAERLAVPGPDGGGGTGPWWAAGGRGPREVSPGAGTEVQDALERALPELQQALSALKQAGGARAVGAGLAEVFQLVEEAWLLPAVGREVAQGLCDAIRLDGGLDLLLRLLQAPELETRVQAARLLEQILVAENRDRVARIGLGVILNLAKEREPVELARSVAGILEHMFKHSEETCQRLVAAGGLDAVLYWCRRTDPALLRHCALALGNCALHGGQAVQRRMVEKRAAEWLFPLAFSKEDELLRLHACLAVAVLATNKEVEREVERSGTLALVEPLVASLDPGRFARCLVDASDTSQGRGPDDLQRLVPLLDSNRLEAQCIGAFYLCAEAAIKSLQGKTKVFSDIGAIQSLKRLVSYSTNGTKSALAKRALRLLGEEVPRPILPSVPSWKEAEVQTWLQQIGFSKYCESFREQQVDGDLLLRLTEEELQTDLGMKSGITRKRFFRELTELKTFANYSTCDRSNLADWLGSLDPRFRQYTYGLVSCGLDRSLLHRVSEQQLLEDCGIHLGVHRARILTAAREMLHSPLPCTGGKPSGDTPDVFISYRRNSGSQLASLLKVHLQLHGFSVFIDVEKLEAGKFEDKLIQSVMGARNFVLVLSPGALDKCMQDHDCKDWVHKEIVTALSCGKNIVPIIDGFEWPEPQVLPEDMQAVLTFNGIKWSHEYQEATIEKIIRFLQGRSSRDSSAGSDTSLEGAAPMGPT
Mitogen-activated protein kinase 7 (Homo sapiens), sequence (Q13164 whole entry, looked up, the tested form may be a part): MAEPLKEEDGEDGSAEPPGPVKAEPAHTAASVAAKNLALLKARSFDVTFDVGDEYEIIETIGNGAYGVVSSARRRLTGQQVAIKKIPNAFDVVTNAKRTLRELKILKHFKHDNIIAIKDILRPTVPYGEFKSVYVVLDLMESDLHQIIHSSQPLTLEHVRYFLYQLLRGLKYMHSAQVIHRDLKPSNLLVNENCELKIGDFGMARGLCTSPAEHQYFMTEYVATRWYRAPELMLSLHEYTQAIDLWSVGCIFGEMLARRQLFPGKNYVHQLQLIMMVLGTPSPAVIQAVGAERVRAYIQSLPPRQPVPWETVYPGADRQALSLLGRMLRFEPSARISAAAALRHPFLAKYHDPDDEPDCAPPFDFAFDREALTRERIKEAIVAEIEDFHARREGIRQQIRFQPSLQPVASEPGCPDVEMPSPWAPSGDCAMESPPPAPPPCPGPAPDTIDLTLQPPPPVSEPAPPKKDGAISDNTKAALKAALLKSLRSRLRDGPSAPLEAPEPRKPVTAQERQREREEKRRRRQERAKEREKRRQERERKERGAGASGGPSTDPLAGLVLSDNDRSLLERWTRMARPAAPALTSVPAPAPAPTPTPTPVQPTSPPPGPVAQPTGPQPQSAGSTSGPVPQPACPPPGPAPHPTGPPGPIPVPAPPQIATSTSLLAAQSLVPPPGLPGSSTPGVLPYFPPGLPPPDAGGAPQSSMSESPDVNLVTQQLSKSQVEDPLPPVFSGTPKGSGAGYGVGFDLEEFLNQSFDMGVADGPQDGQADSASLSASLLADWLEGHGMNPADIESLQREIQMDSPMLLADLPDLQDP

Nc1ccn([C@H]2CC[C@@H](CO)O2)c(=O)n1
outcome [1]: inactive | fold change [2, 13]: 1 (inactive) and 0.95 (inactive) and 0.852 (inactive) | fold change [2, 14]: 0.845 and 0.908 and 1.17 | cell count [2, 15]: 9380 and 8950 and 8540 | cell count [2, 16]: 9340 and 9420 and 10000 | outcome [3]: inactive | z-score [4, 17]: -0.041 (inactive) and 0.441 (inactive) | z-score [4, 18]: -0.157 and -0.525 | remaining NAD [5]: 10 nM (inactive) | z-score [6]: 0.025 (inactive) and 0.685 (inactive)

COc1cc2nc(N3CCN(C(=O)C4CCCO4)CC3)nc(N)c2cc1OC (stereo unspecified)
outcome [1]: inactive | z-score [4, 17]: -0.37 (inactive) and 0.933 (inactive) and -0.482 (inactive) | z-score [4, 18]: 0.344 and 0.726 and -1.05 | remaining NAD [5]: 10 nM (inactive) | luciferase signal [7]: 64 AU (inactive)

CN1CCN2c3ccccc3Cc3ccccc3C2C1 (stereo unspecified)
outcome [1]: inactive | outcome [3]: inactive | z-score [4, 17]: -0.437 (inactive) and -0.163 (inactive) and -1.32 (inactive) | z-score [4, 18]: 0.688 and 0.138 and 0.514 | remaining NAD [5]: 10 nM (inactive) | luciferase signal [7]: 48 AU (inactive) | z-score [6]: -0.385 (inactive) and 2.53 (active) and -0.36 (inactive)

COc1cc([C@H]2Oc3cc([C@H]4Oc5cc(O)cc(O)c5C(=O)[C@@H]4O)ccc3O[C@@H]2CO)ccc1O
outcome [1]: inactive | outcome [8]: inactive | luciferase signal [7]: 64 AU (inactive)

CN1CCN(CCCN2c3ccccc3Sc3ccc(Cl)cc32)CC1
AC50 [1]: 16.6 µM (active) | z-score [4, 17]: -0.995 (inactive) | z-score [4, 18]: -0.206 | remaining NAD [5]: 10 nM (inactive) | luciferase signal [7]: 80 AU (inactive) | z-score [6]: -1.35 (inactive) and -1.42 (inactive)

NS(=O)(=O)c1cc(C(=O)O)c(NCc2ccco2)cc1Cl
outcome [1]: inactive | z-score [4, 17]: -0.297 (inactive) and -0.16 (inactive) and 0.0353 (inactive) | z-score [4, 18]: 0.703 and -0.228 and 0.451 | remaining NAD [5]: 10 nM (inactive) | luciferase signal [7]: 72 AU (inactive) | z-score [6]: 0.405 (inactive) and 0.415 (inactive)

OC[C@H]1O[C@@H](Oc2ccc(O)cc2)[C@H](O)[C@@H](O)[C@@H]1O
outcome [1]: inactive | fold change [2, 13]: 0.914 (inactive) | fold change [2, 14]: 0.569 | cell count [2, 15]: 9130 | cell count [2, 16]: 9990 | z-score [4, 17]: 0.856 (inactive) | z-score [4, 18]: 0.44 | luciferase signal [7]: 48 AU (inactive)

CC[C@@]1(O)C(=O)OCc2c1cc1n(c2=O)Cc2cc3c(CN(C)C)c(O)ccc3nc2-1
outcome [1]: inactive | AC50 [9]: 4.17 µM (active) | SSMD [10]: -8.15 | cell count [10]: 6870 | plate-normalised HSF1 focus index [10]: 0.582 (inactive) | outcome [3]: inactive | z-score [4, 17]: -0.568 (inactive) and -2.28 (inactive) and -2.25 (inactive) | z-score [4, 18]: 0.849 and -0.703 and -1.06 | viability ([11]; at 0.000305 µM, OCI-C5x cells, with rucaparib 10 µM, 100% = cells with rucaparib alone): 104% (inactive) | viability ([11]; at 0.000305 µM, OCI-C5x cells, without rucaparib): 104% (inactive) | viability ([11]; at 0.000305 µM, OCI-P5x cells, with rucaparib 20 µM, 100% = cells with rucaparib alone): 94.2% (active) | viability ([11]; at 0.000305 µM, OCI-P5x cells, without rucaparib): 107% (inactive) | viability ([11]; at 0.00122 µM, OCI-C5x cells, with rucaparib 10 µM, 100% = cells with rucaparib alone): 89.3% (active) | viability ([11]; at 0.00122 µM, OCI-C5x cells, without rucaparib): 92.9% (active) | viability ([11]; at 0.00122 µM, OCI-P5x cells, with rucaparib 20 µM, 100% = cells with rucaparib alone): 83.1% (active) | viability ([11]; at 0.00122 µM, OCI-P5x cells, without rucaparib): 79.7% (active) | viability ([11]; at 0.00488 µM, OCI-C5x cells, with rucaparib 10 µM, 100% = cells with rucaparib alone): 83.9% (active) | viability ([11]; at 0.00488 µM, OCI-C5x cells, without rucaparib): 62.6% (active) | viability ([11]; at 0.00488 µM, OCI-P5x cells, with rucaparib 20 µM, 100% = cells with rucaparib alone): 64.6% (active) | viability ([11]; at 0.00488 µM, OCI-P5x cells, without rucaparib): 49.2% (active) | viability ([11]; at 0.0195 µM, OCI-C5x cells, with rucaparib 10 µM, 100% = cells with rucaparib alone): 61.6% (active) | viability ([11]; at 0.0195 µM, OCI-C5x cells, without rucaparib): 46.1% (active) | viability ([11]; at 0.0195 µM, OCI-P5x cells, with rucaparib 20 µM, 100% = cells with rucaparib alone): 51.1% (active) | viability ([11]; at 0.0195 µM, OCI-P5x cells, without rucaparib): 31.5% (active) | viability ([11]; at 0.0781 µM, OCI-C5x cells, with rucaparib 10 µM, 100% = cells with rucaparib alone): 43.7% (active) | viability ([11]; at 0.0781 µM, OCI-C5x cells, without rucaparib): 22.5% (active) | viability ([11]; at 0.0781 µM, OCI-P5x cells, with rucaparib 20 µM, 100% = cells with rucaparib alone): 31.5% (active) | viability ([11]; at 0.0781 µM, OCI-P5x cells, without rucaparib): 11.7% (active) | viability ([11]; at 0.313 µM, OCI-C5x cells, with rucaparib 10 µM, 100% = cells with rucaparib alone): 31% (active) | viability ([11]; at 0.313 µM, OCI-C5x cells, without rucaparib): 10.3% (active) | viability ([11]; at 0.313 µM, OCI-P5x cells, with rucaparib 20 µM, 100% = cells with rucaparib alone): 10.6% (active) | viability ([11]; at 0.313 µM, OCI-P5x cells, without rucaparib): 4.1% (active) | viability ([11]; at 1.25 µM, OCI-C5x cells, with rucaparib 10 µM, 100% = cells with rucaparib alone): 11.2% (active) | viability ([11]; at 1.25 µM, OCI-C5x cells, without rucaparib): 7.82% (active) | viability ([11]; at 1.25 µM, OCI-P5x cells, with rucaparib 20 µM, 100% = cells with rucaparib alone): 3.74% (active) | viability ([11]; at 1.25 µM, OCI-P5x cells, without rucaparib): 1.56% (active) | viability ([11]; at 5 µM, OCI-C5x cells, with rucaparib 10 µM, 100% = cells with rucaparib alone): 4.91% (active) | viability ([11]; at 5 µM, OCI-C5x cells, without rucaparib): 4% (active) | viability ([11]; at 5 µM, OCI-P5x cells, with rucaparib 20 µM, 100% = cells with rucaparib alone): 5.99% (active) | viability ([11]; at 5 µM, OCI-P5x cells, without rucaparib): 4.13% (active) | remaining NAD [5]: 10 nM (inactive) | z-score [6]: -1.13 (inactive) and -1.87 (inactive) and -2.38 (inactive)

O=C(N[C@H](CO)[C@H](O)c1ccc([N+](=O)[O-])cc1)C(Cl)Cl
outcome [1]: inactive | fold change [2, 13]: 0.94 (inactive) and 0.855 (inactive) | fold change [2, 14]: 1.13 and 1.29 | cell count [2, 15]: 8280 and 6420 | cell count [2, 16]: 8810 and 7510 | z-score [4, 17]: -0.509 (inactive) and 0.536 | z-score [4, 18]: -3.37 and 2.44 | remaining NAD [5]: 10 nM (inactive) | luciferase signal [7]: 88 AU (inactive) | z-score [6]: -0.74 (inactive)

CCOC(=O)C1=C[C@]2(CC)CCCN3CCc4c(n1c1ccccc41)[C@@H]32
AC50 [1]: 26.4 µM (active) | fold fluorescence [12]: 12.8 [at 142.7 µM] (inactive) | outcome [3]: inactive | z-score [4, 17]: 0.416 (inactive) and 0.251 (inactive) | z-score [4, 18]: 0.313 and -0.628 | remaining NAD [5]: 10 nM (inactive) | luciferase signal [7]: 52 AU (inactive) | z-score [6]: 0.33 (inactive) and -0.95 (inactive) and -0.445 (inactive)

CC(=O)Nc1ccc(O)cc1
outcome [1]: inactive | outcome [8]: inactive | fold change [2, 13]: 0.829 (inactive) and 0.996 (inactive) and 0.866 (inactive) | fold change [2, 14]: 0.925 and 0.621 and 1.43 | cell count [2, 15]: 8180 and 9760 and 10200 | cell count [2, 16]: 9870 and 9800 and 11800 | z-score [4, 17]: 0.35 (inactive) | z-score [4, 18]: -0.0609 | remaining NAD [5]: 10 nM (inactive) | luciferase signal [7]: 40 AU (inactive) | z-score [6]: -0.13 (inactive)
